Source: PubChem (Sanford-Burnham Center for Chemical Genomics)
Sampled rows, rich in hits. Any-hit rate of the full collection: about 31%.
CYP2C19 act: increases human CYP2C19 enzyme activity. activation factor at 5 µM. AID 1025. recombinant CYP2C19, luciferin-H EGE luminescence; active compounds read high; 0 = fully inhibited enzyme, 1 = untreated enzyme. 96,000 tested, under 10 active. P33261;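 active means activation factor of at least 2 at 5 µM in the primary screen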;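 further: 0 = wells with 2.5 mM tranylcypromine and 1 = vehicle-only wells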
PLAP activator: human PLAP activation; P05187; purified PLAP enzyme, luminescent substrate read-out; active compounds read high; 1.2% of 96,000 active; AID 696; activation fold at 20 µM; in the data active means activation fold above about 2
Target sequence (P05187 whole entry, looked up): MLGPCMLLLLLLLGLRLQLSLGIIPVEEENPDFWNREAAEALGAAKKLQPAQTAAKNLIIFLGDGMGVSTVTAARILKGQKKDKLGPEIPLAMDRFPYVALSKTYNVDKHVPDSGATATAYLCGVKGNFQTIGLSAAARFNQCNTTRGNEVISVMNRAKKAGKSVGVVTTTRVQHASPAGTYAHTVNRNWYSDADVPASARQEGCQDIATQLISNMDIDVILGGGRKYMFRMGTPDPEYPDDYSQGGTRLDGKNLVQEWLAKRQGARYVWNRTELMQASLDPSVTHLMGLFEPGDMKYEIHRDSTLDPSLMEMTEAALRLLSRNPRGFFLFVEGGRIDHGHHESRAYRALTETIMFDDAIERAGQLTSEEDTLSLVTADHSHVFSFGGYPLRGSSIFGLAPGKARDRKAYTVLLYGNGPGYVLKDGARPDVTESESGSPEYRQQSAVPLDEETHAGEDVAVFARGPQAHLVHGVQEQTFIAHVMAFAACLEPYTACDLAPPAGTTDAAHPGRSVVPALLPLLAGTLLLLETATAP
CYP2C9 act: activators of human CYP2C9; 1.4% of 96,000 active; recombinant CYP2C9, luciferin-H conversion, luminescence; active compounds read high; factor 1 = untreated enzyme, 0 = blocked; P11712; activation factor at 5 µM;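 active means activation factor of 2 or more for CYP2C9 at a 5 µM dose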;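 further: 0 = sulfaphenazole-blocked wells and 1 = vehicle-only wells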
CYP2C19 inh: human CYP2C19 inhibition; CYP2C19 Supersomes, luciferin-H EGE luminescence, 30 min; inhibition, % at 5 µM; 21% of 96,000 active;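 active means CYP2C19 inhibition above a set limit at 5 µM in the primary screen, cut at about 50% in these data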;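 further: plate controls were negative control wells for no effect and 2.5 mM tranylcypromine positive control for full effect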
CYP2C9 inh: blocks human cytochrome P450 2C9 | P11712 | CYP2C9 Supersomes, luciferin-H conversion, luminescence | inhibition, % at 5 µM | 20% of 96,000 active;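 active means blocking of liver enzyme CYP2C9 beyond about 50% at 5 µM, limit read from the data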
* = called active by the depositor.

SMILES | CYP2C19 act | PLAP activator | CYP2C9 act | CYP2C19 inh | CYP2C9 inh
CCOC(=O)C1=C(CSc2nc3ccccc3s2)NC(=O)NC1c1cccc([N+](=O)[O-])c1 (stereo not given) | 0.7 | 0.9 | 0.8 | 34 | 22
CCN(C(=O)c1c(-c2ccccc2)noc1C)c1ccccc1 | 0.6 | 1 | 1 | 44 | -5
COc1cc(-c2cc(C(F)(F)F)n3ncc(C(=O)O)c3n2)cc(OC)c1OC | 0.7 | 1.2 | 0.7 | 26 | 33
COC(=O)c1ccc(-c2ccco2)n1Cc1cccc(C)c1 | 0.4 | 0.7 | 0.2 | 60* | 81*
CCOC(=O)CN(C(=O)CN1CCC(n2nnc3cc(C)ccc32)CC1)c1ccccc1 | 0.8 | 1.8 | 0.4 | 18 | 55*
O=C1N2CCSC2=NC1(NS(=O)(=O)c1ccccc1)C(F)(F)F (stereo not given) | 1 | 0.9 | 0.9 | 0 | 10
CCCNC(=O)CN(c1ccc(F)cc1)S(=O)(=O)c1ccc2c(c1)OCCO2 | 0.2 | 1.7 | 0.2 | 81* | 85*
COc1ccccc1-n1cnnc1SCC(=O)N1CC(=O)Nc2ccccc21 | 0.8 | 1.1 | 0.9 | 19 | 5
CC(Oc1ccccc1)C(=O)Nc1ccc(S(=O)(=O)NCC2CCCO2)cc1 (stereo not given) | 1.1 | 0.9 | 0.6 | -12 | 45
O=C(c1ccco1)N1CCN(c2ncnc3sc4c(c23)CCC4)CC1 | 0.3 | 1.6 | 0.1 | 72* | 86*
COc1ccc(-c2cc(C(=O)O)c3ccccc3n2)c(OC)c1 | 1 | 0.8 | 0.4 | 5 | 62*
CC1(C)Cc2ccccc2-c2nnc(-c3ccccn3)n21 | 1.1 | 1.1 | 0.9 | -13 | 14
COc1ccnc(Oc2ccc(F)cc2)c1C(=O)N/C=N/OCc1c(Cl)cccc1Cl | 0.5 | 1.5 | 0.3 | 52* | 75*
O=C(O)c1cccc(S(=O)(=O)N2CCOCC2)c1 | 1.2 | 0.8 | 1 | -16 | -5
CCCC(=O)NC(=S)Nc1ccccc1C(F)(F)F | 0.5 | 1.1 | 0.5 | 55* | 50*
NNC(=O)CNC(c1ccccc1)c1cc(Br)ccc1NC(=O)c1ccccc1Br (stereo not given) | 0.6 | 1.7 | 0.4 | 38 | 58*
Cc1ccc(C)c(S(=O)(=O)c2c(N)n(/N=C/c3ccco3)c3nc4ccccc4nc23)c1 | 0.4 | 1.5 | 0.1 | 63* | 86*
CCOC(=O)c1ccccc1OCc1cc(/C=N/n2cnnc2)ccc1OC | 0.4 | 1.1 | 0.3 | 61* | 71*
O=C(O)CCSc1nc2ccc(Br)cc2[nH]1 | 1.1 | 1.2 | 1 | -12 | -4
Cc1ccsc1CN1CCN(c2ccccn2)CC1 | 0.1 | 1.1 | 0.3 | 93* | 70*
COc1ccc(C(=S)Nc2ccc(C)cc2)cc1 | 0.7 | 1 | 0.9 | 32 | 14
CCCCNCCCCOc1ccccc1 | 0.9 | 1 | 0.7 | 10 | 30
Cc1c(Nc2nc3ccccc3nc2N2CCN(c3ccccc3)CC2)c(=O)n(-c2ccccc2)n1C | 0.7 | 1.9 | 0.2 | 35 | 75*
c1ccc(OCc2nc3ccccc3[nH]2)cc1 | 0.3 | 0.8 | 0.8 | 74* | 15
CCOc1ccc(OCC)c(NC(=O)C2CCN(S(=O)(=O)c3cnc[nH]3)CC2)c1 | 0.6 | 1.5 | 0.2 | 37 | 84*
SMILES | CYP2C19 act | PLAP activator | CYP2C9 act | CYP2C19 inh | CYP2C9 inh
CC(C)(C)C(=O)Nc1nnc(SCc2ccc(F)cc2)s1 | 0.3 | 0.9 | 0.2 | 68* | 78*
CCN(CC)S(=O)(=O)c1cccc(-c2nnc(SC(C)C(N)=O)n2CCc2ccccc2)c1 (stereo not given) | 0.5 | 1.6 | 0.4 | 46 | 56*
NC(=O)c1oc2ccccc2c1NC(=O)CN1CCCCC1 | 1 | 1.1 | 1.4 | -2 | -38
N#Cc1cc2c(nc1SCC(=O)Nc1sc3c(c1C#N)CCC3)CCCCC2 | 1 | 1 | 0.8 | 0 | 16
O=C(O)c1ccc(Cl)c(NC(=O)C2CCCN2S(=O)(=O)c2cccc3nsnc23)c1 (stereo not given) | 1.2 | 1.1 | 1 | -19 | -4
COc1ccc(Cn2nnnc2C(c2ccccc2Cl)N2CCN(C3CCCC3)CC2)cc1 (stereo not given) | 0.2 | 1.7 | 0.7 | 78* | 33
C[N+]1(CCCCCCC(=O)/C=N/O)CCCCCC1 | 0.9 | 0.8 | 1 | 7 | 4
COc1ccc(-c2ccc(SCC(=O)Nc3cc(C)on3)nn2)cc1OC | 1 | 1 | 0.7 | 3 | 35
CCOC(=O)C1=C(C)NC(=O)NC1c1ccc(OCC(=O)OC)c(OC)c1 (stereo not given) | 0.8 | 1.1 | 0.8 | 18 | 21
CN(C1CCCCC1)S(=O)(=O)c1ccc(NC(=O)c2ccc(Br)o2)cc1 | 0.1 | 1.3 | 0 | 94* | 98*
CSc1nnnn1-c1cccc(O)c1 | 0.8 | 0.9 | 2.4* | 22 | -142
Cc1nc2sc(C(c3ccco3)N3CCN(c4ccccc4F)CC3)c(O)n2n1 (stereo not given) | 0.1 | 1.6 | 0.3 | 92* | 69*
CCOc1ccc(C)cc1S(=O)(=O)N1CCCCC1 | 0.3 | 0.9 | 1.9 | 66* | -94
CCCC(=O)Nc1ccc(C(=O)NNC(=O)c2ccco2)cc1 | 0.8 | 1 | 0.8 | 24 | 20
C=CCN1C(=O)C2C(C(=O)NC)C3(C)C=CC2(O3)C1C(=O)NCc1ccc(OC)cc1 (stereo not given) | 1 | 1 | 1.1 | 0 | -9
CC1CN(c2c3c(nc4ncnn24)CCCC3)CC(C)O1 (stereo not given) | 1.1 | 1 | 1 | -12 | -5
COc1ccccc1CN1CC(C(=O)N2CCN(c3ccc(F)cc3)CC2)CC1=O (stereo not given) | 0.6 | 1.5 | 1.4 | 43 | -42
CC1(C)NC(=O)N(CCCCOc2ccc3ccccc3c2Cl)C1=O | 0 | 1.9 | 1.2 | 95* | -24
O=C1SC(c2ccccc2)=C/C1=C\N1CCCCC1 | 0.4 | 1.2 | 0.6 | 57* | 41
CC(C)[C@H](NC(=O)OC(C)(C)C)c1nnc(SCC(=O)Nc2ccc(Br)cc2)o1 | 0.5 | 1.5 | 0.3 | 49 | 70*
COc1ccc(-c2nn(-c3ccccc3)cc2/C=N/NC(=O)c2ccc3c(c2)OCO3)cc1 | 0.6 | 1.1 | 0.3 | 37 | 70*
COc1ccc(CN2C(=O)[C@@H]3C(c4ccccc4Cl)=NO[C@@H]3C2=O)cc1 | 0.1 | 1 | 0.3 | 87* | 70*
CCC(=O)N1CCc2cc(S(=O)(=O)CCC(=O)O)ccc21 | 1 | 1.1 | 1 | -3 | 2
Cc1ccc(CC2CC(=O)N(c3ccc(Cl)cn3)C2=O)cc1 (stereo not given) | 0.4 | 1 | 0.6 | 58* | 39
Cc1c(C(=O)Nc2ccc3c(c2)OCO3)sc2nc(-c3ccccc3)cn12 | 1 | 0.8 | 0.6 | 1 | 41
